14-3-3 Bad inh: disrupts binding of bovine 14-3-3 zeta to phospho-Bad peptide | P63103 | TR-FRET 14-3-3zeta/Dy647-pBad peptide displacement, 1 h | inhibition, % at 21.7 µM | actives 0.71% (n = 220,000) | AID 781;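 active = inhibition above about 70%, limit read from the data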;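 note: 0% = full 14-3-3 plus peptide FRET controls and 100% = background without 14-3-3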
Target sequence (P63103 whole entry, looked up): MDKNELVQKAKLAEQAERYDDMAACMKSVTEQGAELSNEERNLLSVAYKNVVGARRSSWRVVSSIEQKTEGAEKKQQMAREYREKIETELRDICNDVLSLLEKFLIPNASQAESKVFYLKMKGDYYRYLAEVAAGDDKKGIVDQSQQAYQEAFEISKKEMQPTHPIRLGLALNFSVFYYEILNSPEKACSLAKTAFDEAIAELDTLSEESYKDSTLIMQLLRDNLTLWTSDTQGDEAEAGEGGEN
Mcl-1 Bim block: disrupts Bim peptide binding to human Mcl-1; Q07820; Bead-based flow cytometry, Bim peptide-Mcl-1 binding; inhibition, % at 10 µM; actives 0.1% (n = 190,000); AID 1009; in the data active = inhibition above about 40%;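 note: 0% = no compound tracer wells and 100% = peptide blocker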
Target sequence (Q07820 whole entry, looked up): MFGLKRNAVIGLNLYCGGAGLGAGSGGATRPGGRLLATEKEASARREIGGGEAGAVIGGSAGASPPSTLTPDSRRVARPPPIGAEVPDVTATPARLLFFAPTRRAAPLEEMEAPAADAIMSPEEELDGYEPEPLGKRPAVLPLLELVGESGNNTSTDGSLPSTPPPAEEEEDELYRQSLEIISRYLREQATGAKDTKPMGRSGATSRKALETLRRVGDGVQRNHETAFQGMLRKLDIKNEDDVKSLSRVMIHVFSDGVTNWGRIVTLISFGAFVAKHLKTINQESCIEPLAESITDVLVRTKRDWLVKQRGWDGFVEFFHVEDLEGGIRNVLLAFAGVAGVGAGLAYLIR
Mcl1-Noxa inh: disrupts binding of human Mcl-1 to Noxa peptide | TR-FRET Mcl-1/Noxa peptide binding, 2 h | actives 1.5% (n = 220,000) | inhibition, % at 21.7 µM | Q07820;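 active = compounds that cut the protein-peptide binding signal by more than 50% relative to plate controls in a single-dose test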;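 note: His-tagged Mcl-1 with rhodamine Noxa BH3 peptide and terbium anti-His antibody; 0% = Mcl-1 plus Noxa peptide wells and 100% = peptide-only wells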
Mcl1-Bid inh: disrupts binding of human Mcl-1 to Bid peptide; AID 1021; Q07820; inhibition, % at 21.7 µM; TR-FRET Mcl-1/Bid-Dy647 peptide binding, 1536-well; actives 0.97% (n = 220,000);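 active = compounds that cut the binding signal by more than half at the single screening dose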;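 note: His-tagged Mcl-1 with europium anti-His antibody binding Bid BH3 peptide; 0% = Mcl-1 plus peptide wells and 100% = peptide-only wells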
eIF4E-4G inh: blocks eIF4E binding to eIF4G. actives 0.37% (n = 220,000). TR-FRET eIF4E-eIF4GI(517-606) binding, 2 h. inhibition, % at 21.7 µM. P63073+Q04637;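 note: 0% = full FRET control wells and 100% = background wells lacking eIF4GI fragment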
p47phox inh: p47phox (human) inhibition; AID 1274; p47phox/p22phox peptide binding, fluorescence polarization, 2 h; actives 0.53% (n = 220,000); inhibition, % at 24.7 µM;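 note: 0% = p47phox with labelled peptide and 100% = labelled peptide alone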
Starred values were filed as active, the others as inactive; x = no result given; [ ] = dose if it differs, or a comment. A selection: hits, their analogues and other compounds. The true share with any hit is near 3.4%.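 Rule for the calls, unless noted: active = inhibition above about 30% (limit read from the data); inactive = the rest.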

SMILES	14-3-3 Bad inh	Mcl-1 Bim block	Mcl1-Noxa inh	Mcl1-Bid inh	eIF4E-4G inh	p47phox inh
NNC(=O)c1oc2nc(-c3ccco3)cc(-c3ccco3)c2c1N	-6.8	x	61.6*	-105.0	1.2	-26.8
COc1ccc(NC(=O)C(=O)N/N=C/c2cccnc2)cc1	-2.6	x	3.9	-29.6	85.1*	-9.1
Cc1ccc([N+](=O)[O-])cc1NC(=O)C(C)NS(=O)(=O)c1ccc(F)cc1 (stereo not given)	-2.3	0.0	-1.3	-30.8	2.4	-6.8
CC1(C2CC2)NC(=O)NC1=O (stereo not given)	3.1	-4.0	-4.4	-20.6	90.0*[fluorescence artefact?]	-3.1
COc1ccccc1Nc1nc(-c2sc(NC(=O)c3ccco3)nc2C)cs1	16.0	0.0	25.2	-17.1	-4.8	-45.5
COc1ccc(SC[C@H](CC(C)C)N2CCN(CCc3ccccc3)CCC2=O)cc1	-5.2	x	17.8	-78.1	-8.9	-5.0
COc1ccc(NC(=S)NN2C(C)CCCC2C)cc1 (stereo not given)	-7.8	-9.0	52.4*	41.9	-1.9	-8.8
CC(C)NC(=O)CSc1nnc(-c2ccc3ncccc3c2)n1C	-1.5	x	0.6	-33.8	0.0	-13.4
COc1cc(NC(=O)CSc2nc(C)c(C)c(C)n2)cc(OC)c1	-13.5	-4.0	-0.4	-21.6	-2.7	-10.4
O=C(C1=C[C@H](C2CCCCC2)C[C@H](OCCCCO)O1)N1CCN(Cc2ccccc2)CC1	-5.0	0.0	0.5	-2.4	-0.6	x
O=C(COC(=O)C1=COCCO1)Nc1ccc(OC(F)F)cc1	-14.9	2.0	-18.9	-9.5	0.3	-2.8
COc1ccc(OC)c(-c2csc(N(CC3CCCO3)C(=O)Cc3ccccc3)n2)c1 (stereo not given)	-9.3	-1.0	7.8	-21.2	-1.4	-9.2
CN(C1=C(NC(=O)c2ccccc2)C(=O)c2ccccc2C1=O)C1CCS(=O)(=O)C1 (stereo not given)	-16.9	-3.0	35.9	-52.1	13.3	-7.1
Cc1c(NC(=O)CN2CC(C)OC(C)C2)c(=O)n(-c2ccccc2)n1C (stereo not given)	85.8*	-1.0	12.8	19.2	9.1	-1.9
COc1cccc(CC(NC(C)=O)C(=O)NC2CCN(C(=O)C3CC3)CC2)c1OC (stereo not given)	-7.8	1.0	6.4	-8.9	-3.4	-10.3
CC1(C)C(=O)Nc2ccccc2N1C(=O)COc1ccc(S(=O)(=O)N2CCOCC2)cc1Cl	4.0	-5.0	55.8*	-19.2	18.9	-12.0
COc1ccccc1C(=O)C1CCCN(C(=O)Nc2ccccc2F)C1 (stereo not given)	-1.0	-3.0	-0.2	-21.2	1.5	3.5
CC1(C)Cc2c(c(-c3ccco3)nc3sc4c(NCCN5CCOCC5)ncnc4c23)CO1	-12.5	-2.0	63.1*	-6.1	-1.8	-33.4
Cn1c(SCC(=O)N/N=C/c2ccc([N+](=O)[O-])s2)nnc1-c1ccc(Cl)cc1	-8.2	-5.0	-31.4	-12.0	4.5	0.3
O=C1N=c2ccccc2=C1c1sc(=O)[nH]c1O	9.5	x	12.4	-22.3	2.2	-11.1
CNC(=O)c1cc(NC(=O)CCn2nc(-c3ccccc3)c3ccccc3c2=O)ccc1OC	-6.9	x	-3.8	-14.0	-1.5	-11.2
Cn1cccc1Cc1nnc(SCC(=O)N2CCCC2)n1CCc1ccccc1	4.8	-1.0	15.0	-31.5	2.3	3.2
CCn1c(C2CC(=O)N(Cc3ccccc3)C2)nc2ccccc21 (stereo not given)	14.2	0.0	-9.3	-11.3	51.9*[fluorescence artefact?]	1.2
CC(C)(C)C(=O)NNC(=O)c1cc2sccc2s1	-4.6	x	-13.0	-2.6	5.0	-3.9
O=C1C=C(N2CCCCC2)C2(CCCCC2)O1	-5.9	1.0	14.6	-6.3	-0.1	4.0
SMILES	14-3-3 Bad inh	Mcl-1 Bim block	Mcl1-Noxa inh	Mcl1-Bid inh	eIF4E-4G inh	p47phox inh
Fc1cccc(NCc2ccoc2)c1	82.5*	-4.0	18.1	1.1	6.7	0.7
COc1ccc(C(=O)NCCCN2CCCC2=O)cc1	-10.2	-1.0	6.6	-9.7	-6.2	7.4
CC(C)OC(=O)Cn1cnc2ccc(Br)cc2c1=O	4.9	-3.0	106.7*	0.4	-0.6	2.0
CC(=O)C1=C(O)C(=O)N(c2cccnc2)C1c1ccc(Cl)cc1 (stereo not given)	82.7*	-3.0	19.7	-20.6	5.6	-3.5
Cc1ccc(C)c(N(C(=O)Cn2nnc(-c3cccs3)n2)C(C(=O)NC2CCCC2)c2ccncc2)c1 (stereo not given)	-6.3	1.0	-8.8	-34.8	2.8	0.4
C=CCn1c(C)cc(C2=NNC(=Nc3ccc(C)cc3)SC2)c1C	-6.1	2.0	10.6	-11.4	0.6	-18.7
O=C(OCC#CCSc1nc2ccccc2s1)c1ccco1	3.3	0.0	66.5*	-22.0	4.4	-13.1
CNC(=S)NNC(=O)c1ccccc1F	-9.5	-1.0	-8.5	-51.2	-0.8	-6.0
CN(C(=O)COC(=O)c1cc(S(=O)(=O)N2CCOCC2)c(Cl)cc1Cl)C1CCS(=O)(=O)C1 (stereo not given)	-8.5	-1.0	5.9	-23.9	5.0	-3.8
COC(=O)c1[nH]c2ccc(Cl)cc2c1NC(=O)Oc1ccccc1	2.4	-6.0	50.8*	-44.7	6.6	-1.1
Cc1nnsc1-c1onc(C)c1C(=O)O/N=C/c1ccc(Cl)cc1	-4.8	x	-1.0	-6.1	4.6	-12.7
O=C(N/N=C/c1ccc(OC(=O)c2cccs2)cc1)c1cccc(F)c1	71.6*	x	24.8	9.3	-44.5	-27.8
O=C(c1cccc2cccc(O)c12)N1CCCCC1	6.9	-5.0	-1.9	-15.1	-7.2	-8.4
O=C(Nc1ccc2oc(=O)ccc2c1)c1ccc(-c2ccc(Cl)cc2)o1	45.6	-7.0	-14.8	55.8*	-6.0	23.8
COc1cc2c(-c3ccc(O)cc3)nc3c(c(C)nn3-c3ccccc3)c2cc1OC	54.1	0.0	79.8*	60.7*	38.8*	34.1*
COCc1ccc(C(=O)N2CCCC(CCC(=O)NCc3ccccc3F)C2)o1 (stereo not given)	-0.8	0.0	-8.3	-18.0	3.0	-12.5
O=c1c2[nH]c3ccc(F)cc3c2nc2n1CCCS2	-18.4	2.0	14.0	-6.0	2.9	-8.8
Nc1nc(SCC(=O)NCCc2ccccc2)[nH]c(=O)c1-c1ccccc1	-12.3	0.0	13.8	-23.5	1.4	-11.8
COc1cc(/C=N/NC(=O)CSc2n[nH]c(=O)[nH]c2=O)cc(OC)c1O	11.5	8.0	61.1*	-34.0	8.1	-8.6
